# Measurements published in PubChem BioAssay (NCI).
# About 83,000 compounds went through this panel and 20% of them were active in at least one assay; those are over-represented in the sample as a whole.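 Note: values are percent growth. 100 is the growth of untreated cells, values between 100 and 0 indicate rising inhibition; between -100 and 0 indicates cell death.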 A number with no mark means an inactive call. Calls of active or inactive are those of the source. The calls were made as follows: active = growth percent below 10; inactive = the rest.
# Tested on: MDA-MB-468 breast
# Experiment: NCI-60 one-dose screen, 48 h (100 = growth as untreated, 0 = no growth, -100 = all killed)
# Conditions: 10 µM unless noted
row,Structure (SMILES),growth
1,Cc1cc(=O)oc2cc(OC(=O)CN3CCN(C)CC3)ccc12,101%
2,CC(C)C[C@H](C(=O)N[C@@H](C)C(N)=O)N1CC=CCN(O)S1(=O)=O,109% [5 µM]
3,C=CC(=O)OCCCCCCCC,106%
4,CCCCCCCCCCCCCCCCCCOc1cccc(CCOP(=O)(O)OCC[N+](C)(C)C)c1,94.2%
5,O=C1/C(=C/c2ccc(O)cc2)COc2ccc(O)cc21,100%
6,CCCCCCn1c(-c2ccc(C(=O)O/N=C(\N)c3ccc4ccccc4c3)cc2)nc(-c2ccccc2)c1-c1ccccc1,78.8%
7,CCOC(=O)C1=NN(c2ccccc2)C(=O)/C1=C\N1C(=O)CC(=O)NC1=S,114%
8,O=C1c2c(c3c4cc(Br)ccc4[nH]c3c3ccc4ccccc4c23)C(=O)N1O,62.1%
9,COC(=O)Nc1nc2ccc(C(=O)c3ccccc3)cc2[nH]1,-13.7% (active)
10,CN(C)CC1CCCCCC(CN(C)C)C1=O (stereo not given),15.3%
11,O=C(O)c1ccc2c(c1)nc(Nc1cccc(Cl)c1)c1ccncc12,-36.1% (active)
12,CC(C)Cc1ccc(C(C)C(=O)NCc2ccc(Cn3c(=O)sn(-c4ccc(Cl)cc4)c3=O)cc2)cc1 (stereo not given),54.4%
13,O=C(c1ccccc1)N1N=C(c2ccc(-n3ccc(C(F)(F)F)n3)cc2)CC1c1ccc[nH]1 (stereo not given),86%
14,N#Cc1c(-c2ccc(F)cc2)n2c(nc1=O)SC(=O)C2=O,94.5%
15,Oc1c(I)cc(I)cc1CNCCN(Cc1ccccn1)Cc1ccccn1,-61.2% (active)
16,Nc1nc(SCc2cccnc2)c2ncn(C3OC(CO)C(O)C3O)c2n1 (stereo not given),97.4%
17,N#Cc1nc(-c2ccccc2)oc1S(=O)(=O)N1CCN(CCc2ccccn2)CC1,25.7%
18,Cc1c(O)cc(-c2cnc(N/N=C/c3ccccc3)s2)c(O)c1C,61.6%
19,CSC1=NCCCC1,102%
20,COc1ccc(C2NC(=O)Nc3ccccc32)c(OC)c1 (stereo not given),103%

row,Structure (SMILES),growth
1,C/C(=N/NC(N)=S)c1ccc(Nc2nc(SCC(C)C)nc(-c3ccc(F)cc3)c2C#N)cc1,-19.4% (active)
2,CCC(C)[C@H](NC(=O)Nc1cc(C(F)(F)F)cc(C(F)(F)F)c1)C(=O)N[C@@H](Cc1cn(C)cn1)C(=O)OC (stereo not given in full),-74.1% [100 µM] (active)
3,CC(=O)ON1CCCC(P(=O)(OCCSC(=O)C(C)(C)C)OCCSC(=O)C(C)(C)C)C1=O (stereo not given),32%
4,CN(C)CCN1CCN(c2ncccc2C2Nc3ccccc3-n3cccc32)CC1 (stereo not given),109%
5,COc1ccc2c(c1)c(-c1nc(-c3cn(C)c4ccncc34)cs1)cn2C,-28.4% (active)
6,COc1ccc(-n2c(SCc3nnc(NC(=O)c4ccc(Br)cc4)s3)nc3cc(OC)c(OC)cc3c2=O)cc1,93.6%
7,CCCC(=O)NC(c1ccc(N(CC)CC)cc1)c1cc(C)c2cccnc2c1O (stereo not given),-16.1% (active)
8,CCCCNC(=O)Oc1ccc(/C(=C(\C)c2ccc(Cl)cc2)c2ccc(OCCN(CC)CC)cc2)cc1,71.8%
9,ClCCOCCOc1ccc(C2CCCCC2)cc1,91.2%
10,CCCCCCCCCCCCOc1ccccc1C=O,91.3%
11,N#Cc1c(-c2ccccc2)cc(-c2ccccc2)n(CCCCC(=O)O)c1=O,89.1%
12,CCN(CC)CCC(CNc1c2ccc(Cl)cc2nc2ccc(OC)cc12)c1ccccc1 (stereo not given),-87.1% (active)
13,CC1(C)OC(=O)C(c2ccsc2)C(=O)O1,114%
14,O=C1C(c2ccccc2)=C(N2CCc3ccccc32)OC1(Cl)Cl,78.4%
15,OB(O)c1cccc(-c2nc3ccc4[nH]ncc4c3c3c2CCCC3)c1,59.3%
16,C#CCOc1cccc(Nc2ncc3ncn(C4CCN(C(=O)CCl)C4)c3n2)c1 (stereo not given),24.5% [6.25 µM]
17,Nc1nccc2c1ccn2-c1ccc(NC(=O)c2ccc(N3CCOCC3)c(C(F)(F)F)c2)cc1,27.6%
18,CCN(CC)c1ccc(C(=C2C=CC(=[N+](CC)Cc3cccc(S(=O)(=O)O)c3)C=C2)c2ccc(N(CC)Cc3cccc(S(=O)(=O)O)c3)cc2)cc1,12.1%
19,Fc1ccc2c(c1)c(-c1nc(-c3c[nH]c4ncccc34)cs1)cn2CCCN1CCOCC1,18.3%
20,CCOC(=O)C(Cc1ccccc1)n1c(O)c(C=Nc2ccc(C(=O)OCCN(CC)CC)cc2)sc1=O (stereo not given),82.6%
